Test results: PubChem BioAssay (NCATS)
Records with an inconclusive call do not appear. Entries that show only a call come without a potency. The source made the active and inactive calls. Calls follow the shape of the dose curve; as a rule, active = well fitted inhibition curve with a large enough effect in the repeat runs; inconclusive = weak or mixed curves; inactive = flat fitted curve, though single readings scatter.

biological target: Cytochrome P450 2D6 (Homo sapiens) (UniProt P10635); experiment: Cytochrome P450 family 2 subfamily D member 6 (CYP2D6) small molecule antagonists: luciferase biochemical (cell-free) qHTS assay (AID 1645840); details: P450-Glo CYP2D6 enzyme, luciferin luminescence, 1 h; series mostly up to 57.4 µM; also: nearly all actives have a fitted effect of over 55% in size
Experimental: National Center for Advancing Translational Sciences [NCATS] Assay Overview: Cytochrome P450 (CYP) enzymes are membrane-bound hemeproteins that play a key role in metabolism of drugs and xenobiotics. Assaying the effect of chemicals on CYP isozymes is useful to minimize the adverse drug reactions and toxicities in drug development process. Chemical compounds were tested for their effect on CYP enzyme activities by using P450-Glo (TM) screening systems (Promega Corporation, Madison, WI). These systems provide a luminescent method containing proluciferin substrates and are converted to luciferin products by CYP isozymes. The luciferin products formed are detected with a luciferin detection reagent, and the amount of light produced is proportional to CYP activity. P450-Glo (TM) CYP2D6 screening system (Catalog. No. V9890) was used to detect the compounds that interfere in CYP2D6 activity.
Assay Protocol Summary: Two ul of enzyme-substrate mix was dispensed into medium binding white/solid 1536-well plates (Greiner Bio-One North America Inc., Monroe, NC) using a Flying Reagent Dispenser (FRD, Aurora Discovery, San Diego, CA). […] The assay plates were incubated at room temperature for 10 min. Then 2 ul of NADPH regeneration solution was added to each well of the assay plates using an FRD and incubated at room temperature for 1 h. The reaction was stopped by adding 4 ul of detection reagent using an FRD and after 20 min incubation at room temperature, the luminescence signal was measured using a ViewLux plate reader (Perkin Elmer, Shelton, CT). Data were expressed as relative luminescence units.
Potency is read from the fitted curve at half-maximal effect.

Chain of Cytochrome P450 2D6 (Homo sapiens) (P10635 whole entry, looked up): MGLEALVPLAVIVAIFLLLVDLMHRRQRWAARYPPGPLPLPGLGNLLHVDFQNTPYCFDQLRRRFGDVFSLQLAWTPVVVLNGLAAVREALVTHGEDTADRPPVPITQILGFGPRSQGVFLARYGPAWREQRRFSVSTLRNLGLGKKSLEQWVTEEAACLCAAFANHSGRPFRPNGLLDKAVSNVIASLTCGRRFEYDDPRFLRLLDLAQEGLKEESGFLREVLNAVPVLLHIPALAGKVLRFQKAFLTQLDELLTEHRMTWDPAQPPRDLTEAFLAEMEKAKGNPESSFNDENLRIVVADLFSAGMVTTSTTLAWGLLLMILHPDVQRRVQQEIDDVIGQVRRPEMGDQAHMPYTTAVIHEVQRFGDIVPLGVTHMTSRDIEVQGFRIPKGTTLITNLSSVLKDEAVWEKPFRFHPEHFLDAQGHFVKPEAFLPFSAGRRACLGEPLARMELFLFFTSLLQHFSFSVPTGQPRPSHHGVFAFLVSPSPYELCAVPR

Structure (SMILES) | Potency
COc1ccc(OC)c(/C=C(\C#N)c2nc3ccccc3c(=O)[nH]2)c1 | inactive
Nc1c(-c2nc(-c3ccc4c(c3)OCO4)cs2)c2ccccn2c1C(=O)c1ccccc1 | inactive
CC1(C#N)CCN(c2c(C(=O)N3CCC(S(C)(=O)=O)CC3)cnc3cc(F)c(F)cc23)CC1 | inactive
CCn1cc(/C=C(\NC(=O)c2ccc(C)cc2)C(=O)NCCCn2ccnc2)c2ccccc21 | 0.169 µM (active)
CCNC(=O)N1CCN(C(=O)c2cnc3cc(OC)ccc3c2N2CCC(C)(C#N)CC2)CC1 | inactive
O=C(CSc1nc2ccsc2c(=O)n1Cc1ccccc1F)NCc1ccccc1Cl | 2.68 µM (active)
COc1ccccc1OCCn1c(NC(=O)c2ccccc2Cl)nc2ccccc21 | inactive
CCOc1ccccc1NC(=O)Nc1nnc(N2CCCC(C)C2)s1 (stereo not given) | inactive
O=C(CSc1nc(-c2ccc(F)cc2)nc2c1Cc1ccccc1O2)Nc1cccc(C(=O)O)c1 | inactive
O=C(CSc1nc(-c2ccc(F)cc2)[nH]c1-c1ccc(F)cc1)Nc1ccc2c(c1)OCO2 | 2.13 µM (active)
Cc1ccc(C2=CC(c3ccccc3C)n3c(nc4ccccc43)N2)cc1 (stereo not given) | 9.52 µM (active)
CCCCn1cnc2cc(NCc3ccccc3Cl)ccc21 | 0.12 µM (active)
CCOC(=O)c1ccc(NC(=O)CSc2cc(-c3ccccc3)nc(C)n2)cc1 | inactive
CCOc1ccc(CCNC(=O)C2CCCN(c3nnc(C)c4c(C)n(-c5ccccc5)nc34)C2)cc1 (stereo not given) | 4.77 µM (active)
Cc1ccnc(NC(c2cccc(O)c2)c2ccc3ccc(C)nc3c2O)c1 (stereo not given) | 13.5 µM (active)
CCc1ccc(CNC(=O)C2CCCN(c3nnc(C)c4c(C)n(-c5ccc(OC)cc5)nc34)C2)cc1 (stereo not given) | 7.56 µM (active)
CCn1cc2nc(SCC(=O)Nc3ccc(OC)c(OC)c3)n(Cc3ccc(Cl)cc3)c(=O)c2n1 | 9.52 µM (active)
COc1ccc(CC2c3cc(OC)c(OC)cc3CCN2CCC(=O)OCCCCCOC(=O)CCN2CCc3cc(OC)c(OC)cc3C2Cc2ccc(OC)c(OC)c2)cc1OC (stereo not given) | inactive
Oc1c(C(c2ccc(Cl)cc2Cl)N2CCN(Cc3ccccc3)CC2)sc2nc(-c3ccco3)nn12 (stereo not given) | 7.56 µM (active)
COc1cc(=O)n2c(c1C(=O)NCc1ccc3c(c1)OCO3)CCN(C(=O)c1ccc(C)cc1C)CC2 | 10.7 µM (active)

Structure (SMILES) | Potency
CCOc1ccccc1NC(=O)Cn1c(=O)n(CCC(=O)NCc2ccc3c(c2)OCO3)c(=O)c2ccccc21 | 0.425 µM (active)
CCCCC1CCC(CCCC(C)CCC(=O)O)CC1 (stereo not given) | inactive
COc1ccc(CCNc2nc(SCc3ccccc3F)nc3ccccc23)cc1OC | 0.151 µM (active)
Nc1nc(Nc2ccc3c(c2)CC[C@@H](N2CCCC2)CC3)nn1-c1cc2c(nn1)-c1ccccc1CCC2 | 5.35 µM (active)
CN(C)[S+](=O)([O-])c1ccc([S+](=O)([O-])N(Cc2cccs2)Cc2ccccc2Cl)cc1 | 1.9 µM (active)
Cc1[nH]n2c(=O)cc(-c3ccc(Cl)cc3)nc2c1-c1ccccc1 | inactive
Cc1ccc2c(c1)-c1c(c(C(=O)N3CCN(c4cc(C)ccc4C)CC3)nn1C)CS2 | inactive
Cc1ccn2c(Nc3ccccc3C)c(-c3ccccn3)nc2c1 | 19 µM (active)
CC(NC(=O)C(=O)Nc1c2c(nn1-c1ccccc1)CSC2)c1ccccc1 (stereo not given) | inactive
CCOCCCNC(=O)C(=O)Nc1c2c(nn1-c1ccc(OC)cc1)CSC2 | inactive
OC[C@@H](O)C(O)[C@@H](O)CO (stereo not given in full) | inactive
CCOc1ccc(NC(=O)Cn2cc(C(=O)c3cccs3)c3ccccc32)cc1 | inactive
O=C(CC1N=C2c3ccccc3N=C(SCc3ccc(F)cc3)N2C1=O)NC1CCCCC1 (stereo not given) | 3.01 µM (active)
C[S+](=O)([O-])Nc1ccc(-c2ccc3nc(-c4cccc(OC(F)(F)F)c4)[nH]c3c2)cc1 | inactive
CC1=C(C(=O)Nc2ccc(CN)cc2)C(c2ccccc2Cl)N=C(Nc2nc3ccccc3o2)N1 (stereo not given) | 15.1 µM (active)
C[C@@H]1C[C@H]2[C@@H]3C[C@H](F)C4=CC(=O)C=C[C@]4(C)[C@@]3(F)[C@@H](O)C[C@]2(C)[C@@]1(O)C(=O)COC(=O)C(C)(C)C | inactive
O=C(Nc1cccc(Cl)c1)c1c(NC(=O)C(F)(F)F)sc2c1CCCC2 | 4.46 µM (active)
CC(=O)c1ccc(N2CCN(c3ncnc4c3cnn4C)CC2)cc1 | inactive
COc1cc(C(=O)NC(c2ccccc2Cl)c2cc(Cl)c3cccnc3c2O)cc(OC)c1OC (stereo not given) | inactive
COC(=O)c1ccc(C2C=C(c3ccc(Cl)cc3)Nc3nc4ccccc4n32)cc1 (stereo not given) | 3.38 µM (active)
